# RECQ1 helicase: qHTS Assay for Inhibitors of RecQ-Like Dna Helicase 1 (RECQ1); ATP-dependent DNA helicase Q1 (Homo sapiens), P46063; RECQ1 DNA unwinding, red fluorescence kinetic read; Potency, µM (highest dose often 57.3 µM), inactives show at the top dose activity, negative = inhibition, hits mostly inhibitors; actives 0.54% (n = 240,000);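 further: plate controls were vehicle for no effect and no enzyme for full effect; nearly all actives have a fitted effect of over 30% in size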
#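 50 nM RECQ1T1 preincubated 15 min with compound in Tris pH 8.0 buffer with MgCl2, DTT, Tween-20 and 2.5 ug/ml poly(dI-dC); started with 200 nM TAMRA/BHQ-2 forked duplex and 2 mM ATP. Unwinding read as fluorescence (525/598 nm), two reads 2 h apart.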
# APE1 inh-1: qHTS Assay for Inhibitors of the Human Apurinic/apyrimidinic Endonuclease 1 (APE1). DNA repair nuclease/redox regulator APEX1 (Homo sapiens), P27695. recombinant APE1, TAMRA/BHQ-2 abasic DNA cleavage fluorescence. actives 0.35% (n = 350,000). Potency, µM (series often up to 65.8 µM), without a hit: at the highest dose activity change, negative = inhibition, most hits filed as inhibitors. AID 2517, 2012;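 further: plate controls were vehicle for no effect and reference inhibitor for full effect; nearly all actives have a fitted effect of over 55% in size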
#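 Activity was derived from the fluorescence gain between first and third kinetic reads (60 s intervals, ex 525/em 598 nm) after 50 nM THF-abasic TAMRA/BHQ-2 duplex was added to 0.75 nM APE1 preincubated 15 min with compound.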
# FEN1 inhibitor: qHTS Assay for the Inhibitors of Human Flap endonuclease 1 (FEN1). P39748. Recombinant FEN1 flap cleavage, fluorescence, 15 min. Potency, µM (series often up to 114 µM), inactives show at the top dose activity change, negative = inhibition, most hits filed as inhibitors. actives 0.35% (n = 390,000). AID 588795, 2011; further: nearly all actives have a fitted effect of over 65% in size
# Target sequence (P39748 whole entry, looked up): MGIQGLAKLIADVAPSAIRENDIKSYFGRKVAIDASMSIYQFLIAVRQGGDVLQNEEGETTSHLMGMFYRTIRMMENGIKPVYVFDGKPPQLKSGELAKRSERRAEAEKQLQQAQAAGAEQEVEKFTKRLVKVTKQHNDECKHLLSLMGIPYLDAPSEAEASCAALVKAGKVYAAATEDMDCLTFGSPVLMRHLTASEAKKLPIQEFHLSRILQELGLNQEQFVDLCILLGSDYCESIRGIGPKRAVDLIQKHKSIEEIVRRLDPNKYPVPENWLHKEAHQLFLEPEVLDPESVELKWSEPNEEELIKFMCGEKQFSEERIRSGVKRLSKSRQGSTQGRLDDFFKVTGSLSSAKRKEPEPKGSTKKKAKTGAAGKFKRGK
#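 Enzyme 10 nM, 15 min RT preincubation with compound; start with substrate 50 nM final; reads at 0 and 15 min; qHTS titration, four-parameter Hill fit.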
# WRN inhibitor: qHTS for Inhibitors of WRN Helicase; Bifunctional 3'-5' exonuclease/ATP-dependent helicase WRN (Homo sapiens), Q14191; actives 0.46% (n = 360,000); Potency, µM (highest dose often 114 µM), without a hit: at the highest dose activity change, negative = inhibition, usual class: inhibitors; WRN helicase unwinding, fluorescent forked duplex, kinetic; further: nearly all actives have a fitted effect of over 55% in size
#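 Fluorescence dequenching readout, ex 525 nm/em 598 nm, kinetic mode: forked duplex DNA (100 nM final) with adjacent fluorophore and quencher unwound by WRN (20 nM final) with 2 mM ATP. Compound preincubation 15 min, room temperature.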
# BLM inh: qHTS Assay for Inhibitors of Bloom's syndrome helicase (BLM) | RecQ-like DNA helicase BLM (Homo sapiens), P54132 | recombinant BLM DNA unwinding, fluorescence dequenching | Potency, µM (series often up to 56.1 µM), for inactives: at the highest dose activity change, negative = inhibition, actives largely listed as inhibitors | actives 0.2% (n = 350,000);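 further: plate controls were vehicle for no effect and no enzyme for full effect; nearly all actives have a fitted effect of over 35% in size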
# APE1 dye cs: Counterscreen for APE1 Inhibitors: Fluorescent Dye Displacement Assay | actives 7% (n = 480) | DNA fluorescent dye displacement counterscreen, fluorescence | Potency, µM (highest dose often 28.5 µM), for inactives: top-dose activity change, negative = inhibition, hits mostly inhibitors | AID 2564, 2010 | shares compounds with APE1 inh-1;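 further: loss of thiazole orange fluorescence as the dye is displaced from duplex DNA; 0% = ThO with dsDNA and no compound and -100% = ThO without dsDNA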
# Endo IV inh: Counterscreen for APE1 Inhibitors: qHTS Assay for Inhibitors of Endonuclease IV; AID 2565, 2010; shares compounds with APE1 inh-1; Potency, µM (top dose mostly 27.1 µM), without a hit: top-dose activity change, negative = inhibition, hits mostly inhibitors; actives 4% (n = 560); E. coli Endo IV, fluorogenic AP-site DNA cleavage;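 further: plate controls were uninhibited enzyme wells for no effect and no enzyme buffer wells for full effect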
# APE1 inh-2: Confirmation qHTS Assay for Inhibitors of the Human Apurinic/apyrimidinic Endonuclease 1 (APE1) | shares compounds with APE1 inh-1 | purified APE1, fluorogenic abasic-site DNA cleavage | Potency, µM (doses to about 57.1 µM), for inactives: at the top dose activity change, negative = inhibition, most hits filed as inhibitors | actives 44% (n = 750); further: nearly all actives have a fitted effect of over 30% in size
# APE1 FP: qHTS FP-Based Assay for Inhibitors of the Human Apurinic/apyrimidinic Endonuclease 1 (APE1). Potency, µM (series often up to 28.5 µM), for the others: at the top dose activity, negative = inhibition, actives largely listed as inhibitors. actives 7% (n = 480). APE1 binding to TAMRA-labelled double-stranded DNA, fluorescence polarization displacement. AID 2573, 2010. shares compounds with APE1 inh-1
# * hit, by the source's call; i = inactive; ? = inconclusive; . = no result given; ! = a repeat was not active; [ ] = another dose, or the depositor's remark. A selection: hits, their analogues and other compounds. The true share with any hit is near 0.87%. The call rests on the fitted dose curve; in most records, active means well fitted curve in the direction sought with a large enough effect; inconclusive means small, poorly fitted or top-dose-only effect, or another doubt; inactive means no such curve, though single readings can be large; an effect the other way counts as inactive or inconclusive. Unless noted, on the % scale 0 is the no-effect control and ±100 the full control effect; potency means the concentration at half of the fitted maximal effect.
SMILES,RECQ1 helicase,APE1 inh-1,FEN1 inhibitor,WRN inhibitor,BLM inh,APE1 dye cs,Endo IV inh,APE1 inh-2,APE1 FP
Cc1c(O)cc2c(c1O)C(=O)CC(c1ccc(O)cc1)O2 (centres undefined),25µM*,1.6µM*,?,-8%[11.6 µM],-25%,-11%,-3%,4.5µM*,?
CCOC(=O)N1CCC(N2Cc3cccc(C(=O)NCc4ccc5c(c4)OCO5)c3C2=O)CC1,-10%,?,3%,-26%,-21%,.,.,?,.
Cc1cccc(C)c1-n1cccc1/C=C1/C(=N)N2C(=NC1=O)SN=C2S(C)(=O)=O,-21%,-1%,-4%,-12%[11.6 µM],-10%,.,.,.,.
CCCc1nn(C)c2c(=O)[nH]c(-c3ccccc3OCC)nc12,9%,0%,5%,-20%[57.1 µM],-4%,.,.,.,.
COc1ccc(CNC(=O)Nc2cc(C)cc(C)c2)cc1,1%,-45%,-3%,0%,-5%,-1%,5%,-5%[24.4 µM],3%
CN(C)CCC=C1c2ccccc2C=Cc2ccccc21,-1%,2%,12%,2%,15%,.,-12%[57.1 µM],-13%,.
Cc1ccc(/C=C2\SC(=S)N(c3cccnc3)C2=O)o1,?,16µM*,-25%,-9%,-14%,?,5%,-10%[24.4 µM],6%
O=C(O)c1cccc(N2CCCC2)c1,i,-2%,6%,-9%[57.1 µM],0%,.,.,.,.
CSc1ccccc1NC(=O)C1=CC(c2ccc3c(c2)OCO3)=NS(=O)(=O)N1C,.,.,-5%,.,-2%,.,.,.,.
O=C(NN=C1c2ccccc2-c2ccccc21)c1ccccc1Br,3%,0%,0%,-3%,-2%,.,.,.,.
O=C(O)C1Cc2ccccc2CN1C(=O)COc1ccc(Br)cc1 (centres undefined),-3%,-12%,0%,-19%,-6%,.,.,-15%,.
COc1cc(-c2ccc(N=Nc3ccc4c(S(=O)(=O)O)cc(S(=O)(=O)O)c(N)c4c3O)c(OC)c2)ccc1N=Nc1ccc2c(S(=O)(=O)O)cc(S(=O)(=O)O)c(N)c2c1O,4.5µM*,1.4µM*,.,.,?,.,6.3µM*!,1µM*,.
Cc1cc(C(=O)NC(Cc2c[nH]c3ccccc23)C(=O)O)c(C)o1 (centres undefined),.,10%,4%,1%,1%,.,.,.,.
CCOc1ccc(NC(=O)Cn2cc(C(=O)c3ccc(OCC)cc3)c(=O)c3cc4c(cc32)OCCO4)cc1,.,.,-7%,.,?,.,.,.,.
Cc1cccc(C(=O)O/N=C(\N)c2cccc([N+](=O)[O-])c2)c1,14%,-1%,-9%,-13%,-2%,.,.,.,.

# Screening results deposited in PubChem by National Center for Advancing Translational Sciences (NCATS).
